# Results taken from PubChem BioAssay AID1835 (Johns Hopkins Ion Channel Center, 2009).
# In all, about 2,400 compounds went through this assay and about 750 (31%) were called active. Some of the results follow. Values without a mark were called inactive.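 How the source made its calls: active means median signal gain over dofetilide-blocked control wells reaching their mean plus 3 SD, so readout 1 at least 0; inactive means the rest.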
# Biological target: Voltage-gated inwardly rectifying potassium channel KCNH2 (Homo sapiens) (UniProt Q12809)
# Sequence (Q12809 whole entry, looked up): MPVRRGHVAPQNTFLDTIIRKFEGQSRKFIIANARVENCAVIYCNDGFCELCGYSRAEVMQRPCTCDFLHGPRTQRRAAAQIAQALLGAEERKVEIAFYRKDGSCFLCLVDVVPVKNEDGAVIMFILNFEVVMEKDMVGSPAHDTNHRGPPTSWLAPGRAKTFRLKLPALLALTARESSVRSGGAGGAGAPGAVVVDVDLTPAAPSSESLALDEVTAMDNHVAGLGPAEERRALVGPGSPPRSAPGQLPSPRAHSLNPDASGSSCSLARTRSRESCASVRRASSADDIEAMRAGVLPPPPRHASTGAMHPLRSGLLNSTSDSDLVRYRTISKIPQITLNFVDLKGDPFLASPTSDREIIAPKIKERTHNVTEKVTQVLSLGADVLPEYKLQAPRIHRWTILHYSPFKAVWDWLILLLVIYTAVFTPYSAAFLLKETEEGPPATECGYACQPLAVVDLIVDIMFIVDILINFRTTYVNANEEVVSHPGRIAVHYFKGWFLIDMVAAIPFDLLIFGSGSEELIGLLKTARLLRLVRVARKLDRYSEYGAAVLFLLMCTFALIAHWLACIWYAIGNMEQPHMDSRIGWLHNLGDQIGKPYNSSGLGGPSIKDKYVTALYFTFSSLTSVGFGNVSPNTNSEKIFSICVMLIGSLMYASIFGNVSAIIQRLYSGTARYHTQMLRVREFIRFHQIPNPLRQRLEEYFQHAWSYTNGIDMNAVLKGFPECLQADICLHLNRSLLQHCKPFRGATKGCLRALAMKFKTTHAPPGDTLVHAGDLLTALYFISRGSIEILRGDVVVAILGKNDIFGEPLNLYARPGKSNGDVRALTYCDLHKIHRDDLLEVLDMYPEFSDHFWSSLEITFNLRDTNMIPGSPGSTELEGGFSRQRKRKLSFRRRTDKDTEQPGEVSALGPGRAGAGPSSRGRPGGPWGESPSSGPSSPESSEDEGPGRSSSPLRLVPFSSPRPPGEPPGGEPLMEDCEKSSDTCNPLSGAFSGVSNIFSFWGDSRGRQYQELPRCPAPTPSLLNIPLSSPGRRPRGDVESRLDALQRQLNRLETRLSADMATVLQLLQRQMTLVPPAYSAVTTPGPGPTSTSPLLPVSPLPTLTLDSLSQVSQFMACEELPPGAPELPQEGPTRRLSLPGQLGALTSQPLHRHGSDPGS
# Test: hERG protection against dofetilide inhibition, confirmation, cell-based, thallium flux, duplicate retest, dofetilide IC70 (AID 1835)
# Details: hERG cell line, FluxOR thallium flux, dofetilide-blocked; at 10 µM; active compounds read high
row,SMILES,"activity increase over dofetilide control, less the hit threshold"
1,O=C1c2ccccc2C(=O)N1c1cccnc1,-12%
2,Cc1ccc(OCCC(=O)OC(C)C(=O)NC2CC2)cc1 (configuration not stated),-12%
3,COC(=O)c1c(NC(=S)Nc2ccc(F)cc2[N+](=O)[O-])sc2c1CCCCC2,11% (active)
4,O=C(CN1CCN(c2ccccc2O)CC1)NC(=O)NCc1ccco1,-17%
5,c1ccc(-c2n[nH]c(-c3ccccn3)n2)cc1,7% (active)
6,CC(=O)Oc1c(-c2ccco2)oc2ccccc2c1=O,-1%
7,C=CCn1c(=S)[nH]c2sc3c(c2c1=O)CCCC3,30% (active)
8,O=C(Nc1ccc(NC(=O)C2CC2)nc1)c1cccs1,-21%
9,COc1ccc(N(CC(=O)N2CCN(Cc3ccccc3)CC2)S(C)(=O)=O)cc1OC,-3%
10,Cc1nc2n(n1)CC(O)CS2 (configuration not stated),-14%
11,CCN(CC)CCCN1C(=O)c2oc3ccccc3c(=O)c2C1c1cccs1 (configuration not stated),28% (active)
12,COc1cccc(/C=C2/C(=O)NN(c3ccc(C)c(C)c3)C2=O)c1,-14%
13,O=C1NCC(=O)N2C(c3ccccc3)c3[nH]c4ccccc4c3C[C@@H]12 (some centres not stated),-22%
14,O=C(N/N=C/c1ccsc1)C1CC1,-4%
15,COc1ccc(NC(=O)N2CCN(c3ccc([N+](=O)[O-])cc3)CC2)cc1OC,-14%
16,O=C(O)COc1ccc(NC(=O)c2ccc3c(c2)C(=O)N(C2CCCCC2)C3=O)cc1,4% (active)
17,CCOC(=O)C(C)Sc1nc2c(c(-c3cccs3)c1C#N)CCC2 (configuration not stated),1% (active)
18,CN(Cc1cccc(C(F)(F)F)c1)Cc1nc(-c2cnccn2)no1,-8%
19,CSC(=S)N/N=C(\C)c1ccccc1,35% (active)
20,COc1ccc(NC(=O)CNC(=O)c2cccs2)cc1Cl,-8%
21,Cc1ccc(Cl)cc1NC(=O)COC(=O)c1ccccc1O,-10%
22,COCCOC(=O)C1=C(C)Nc2ncnn2C1c1ccc(F)cc1 (configuration not stated),-26%
23,CC(C)NC(=O)Nc1n[nH]c(Nc2ccc(Cl)cc2)n1,-1%
24,CCOC(=O)c1cnc(-n2nc(C)cc2C)nc1Nc1cccc(C(=O)O)c1,-2%
25,O=C(COC(=O)/C=C/c1ccc2c(c1)OCO2)NC1CC1,-20%
26,O=S(=O)(Nc1cccc(-n2cnnn2)c1)c1ccc(Cl)nc1,-11%

row,SMILES,"activity increase over dofetilide control, less the hit threshold"
1,COc1ccc2nc(N=Nc3c(O)ccc4ccccc34)sc2c1,31% (active)
2,COC(=O)CSc1nc(N2CCCCC2)c2c(c1C#N)CCCC2,5% (active)
3,COc1ccc(-c2oc3ccccc3c(=O)c2OC(C)=O)cc1,7% (active)
4,C=CCn1c(O)c(N=NC(=S)Nc2ccc(OC)cc2)c2ccccc21,4% (active)
5,O=C(O)CNC(=O)c1ccc(NC(=O)/C(=C/c2ccccc2)NC(=O)c2ccco2)cc1,-13%
6,Cc1ccc(NC(=O)c2cc(NC(=O)/C=C\C(=O)O)ccc2N2CCCCC2)cc1,-11%
7,COCCNC(=O)CN(C(=O)c1ccc(N2CCCC2)nc1)c1ccccc1,-15%
8,CC1(C)CC(=O)c2c(nn(-c3ccccc3)c2-c2ccncc2)C1,-7%
9,CS(=O)(=O)N1CCN(c2ccccc2NC(=O)Nc2cccc(Cl)c2)CC1,-16%
10,O=C(NC(=S)Nc1cc(C(F)(F)F)ccc1Cl)c1ccccc1,1% (active)
11,CCOc1c(OC)ccc2c3c(c(=O)oc12)CCCC3,-20%
12,COc1ccccc1-n1cnc2sc(C)c(C)c2c1=O,-6%
13,COc1ccc(Cn2c(O)cc(=O)[nH]c2=O)cc1,-9%
14,COC(=O)CSc1nc2c(c(-c3ccc(C)o3)c1C#N)CCCC2,-18%
15,CCOc1ccc(-c2c(=O)n(O)c3ccccc3[n+]2[O-])cc1,74% (active)
16,CCCCn1nnc(NC(=O)c2ccc(-c3cccc([N+](=O)[O-])c3)o2)n1,-6%
17,CCCCn1nc(NC(=O)COC)c2cc3ccc(C)cc3nc21,-22%
18,CC1CCCCC1n1c(=S)[nH]c2ccccc2c1=O (configuration not stated),1% (active)
19,COc1ccc(S(=O)(=O)c2snnc2C)cc1,-2%
20,Cc1csc2ncc(C(=O)N3c4ccccc4CC3C)c(=O)n12 (configuration not stated),-2%
21,COc1ccc(/C=C/C(=O)Nc2ccccc2C(=O)O)cc1,5% (active)
22,O=C(O)c1ccccc1NC(=O)c1cc2ccccc2oc1=O,10% (active)
23,O=C(COC(=O)C1CCC(=O)N1)Nc1ccc(Oc2ccccc2)cc1 (configuration not stated),-9%
24,O=C(COc1ccc2ccccc2c1)Nc1ccc(Br)cc1C(=O)O,-10%
25,Cc1ccc(S(=O)(=O)N2CCOCC2)cc1NC(=O)COC(=O)c1cccnc1Cl,-15%
26,CCOC(=O)N1CCC(N2C(=O)c3ccccc3C2Nc2cccnc2)CC1 (configuration not stated),11% (active)

row,SMILES,"activity increase over dofetilide control, less the hit threshold"
1,CCOC(=O)c1[nH]cnc1C(=O)Nc1ccc([N+](=O)[O-])cc1,-13%
2,CC1CCCCC1NC(=S)NC(=O)c1cccs1 (configuration not stated),44% (active)
3,Cc1cc(C)c(NC(=O)C2CC3CCC2C3)c(C)c1 (configuration not stated),-5%
4,Cc1[nH]n(-c2cccc3ccccc23)c(=O)c1/C=N/c1sc2c(c1C#N)CCC2,3% (active)
5,O=[N+]([O-])c1ccc(-c2ccc(/C=N/n3cnnc3)o2)c(Br)c1,12% (active)
6,CCc1nnc(NC(=O)C2CCCCN2S(=O)(=O)c2ccccc2)s1 (configuration not stated),-16%
7,COc1ccc(S(=O)(=O)Nc2cccnc2)cc1,-11%
8,S=c1nc(C2CCCCC2)n(-c2ccccc2)[nH]1,24% (active)
9,O=C(CCN1C(=O)/C(=C\C=C\c2ccccc2)SC1=S)Nc1cccc(C(=O)O)c1,93% (active)
10,S=c1[nH]c(-c2cccs2)cn1-c1ccccc1,-5%
11,CCOc1ccc(C(=O)NC(=S)N(Cc2ccccc2)Cc2ccccc2)cc1,73% (active)
12,Cc1[nH]n2c(=O)cc(C(C)(C)C)nc2c1-c1ccccc1,14% (active)
13,CSc1ccc(/C=N/NC(=O)c2cccs2)cc1,-17%
14,Cc1ccccc1NC1=NC(=S)N(c2ccccc2)C12CCCCC2,22% (active)
15,O=C(NC(=S)Nc1cccc([N+](=O)[O-])c1)c1ccco1,-16%
16,CC(=O)N1C(=O)/C(=C2\SC(=S)N(NC(=O)c3ccc(O)cc3)C2=O)c2ccccc21,-3%
17,O=C(O)c1ccc(S(=O)(=O)/N=C2\C=C(Nc3ccccc3F)C(=O)c3ccccc32)cc1,4% (active)
18,CC1(C)Cc2c(sc(NC(=O)C(=O)N3CCCC3)c2C#N)CO1,-2%
19,NS(=O)(=O)c1ccc(NC(=O)c2ccc(S(=O)(=O)N3CCc4ccccc43)cc2)cc1,-1%
20,Cn1ncc2c(NNC(=O)c3ccc(O)cc3)ncnc21,-15%
21,Cc1cc(=O)[nH]c(=S)n1-c1ccccc1,-14%
22,CC1(OC(=O)c2ccc(Cl)nc2)C(=O)C=C2C=C(c3ccc(C#N)cc3)OC=C2C1=O (configuration not stated),-3%
23,Cc1cccc(NC(=S)N/N=C2\CC(C)(C)Oc3ccc(O)cc32)c1,-5%
24,Cc1cccc(NC(=S)c2nc3ccccc3s2)c1,-12%
25,CC(=O)Nc1ccc(S(=O)(=O)N2CCC(C(=O)O)CC2)cc1,-6%
26,Cc1oc(-c2cccs2)nc1CN1CCC(C(=O)N2CCCC2)CC1,-11%

row,SMILES,"activity increase over dofetilide control, less the hit threshold"
1,CCC(=O)Nc1ccc(C(=O)NNC(=O)c2cc([N+](=O)[O-])cc([N+](=O)[O-])c2)cc1,-13%
2,CCc1cccc(C)c1NC(=O)C1=C(C(=O)O)CCCC1,-14%
3,Cc1ccc(NC(=S)NC(=O)c2sc3ccccc3c2Cl)c(C(=O)O)c1,-1%
4,COc1ccccc1NC1=C(NC(C)=O)C(=O)c2ccccc2C1=O,-7%
5,O=C(NC(=S)N1CCN(c2ccc(C(F)(F)F)cc2[N+](=O)[O-])CC1)c1cccs1,12% (active)
6,Cn1cc(/C=N/n2cnc3scc(-c4ccc(Cl)cc4)c3c2=O)c2ccccc21,-10%
7,COc1ccc(C)cc1NC(=O)Nc1ccc(C(=O)N2CCCC2)cc1,-5%
8,CCOC(=O)C1=C(O)/C(=C/c2ccc(OCC(=O)O)c(OC)c2)SC1=Nc1ccc(OCC)cc1,-9%
9,CC(/C=C1\SC(=S)N(c2ccc(C(=O)O)cc2)C1=O)=C\c1ccccc1,-15%
10,CC(C)(C)c1nc(SCC(=O)N2CCCC2)c2ccccc2n1,-15%
11,Cc1noc(C)c1COc1cccc(C(=O)NCc2cccc(Cl)c2)c1,-18%
12,CCC(C)c1ccccc1NC(=O)c1[nH]c(C)c(C(C)=O)c1C (configuration not stated),-12%
13,O=C(Nc1c[nH]c(=O)[nH]c1=O)c1ccc2c(c1)C(=O)N(c1cccc([N+](=O)[O-])c1)C2=O,-10%
14,CCOc1cc(NC(=S)N2CCC(C(N)=O)CC2)c(C(=O)OC)cc1OCC,-4%
15,CCOc1cc(N2CCCC2)ccc1[N+](=O)[O-],-3%
16,Cc1ccc(NC(=O)c2ccc(CNS(=O)(=O)c3cccc(C(F)(F)F)c3)cc2)cc1,-1%
17,CC(C)C(=O)Nc1c(-c2ccccc2F)c(=O)c2ccccc2n1C,-6%
18,C=CCNC(=O)CC(=O)N/N=C/c1cccs1,0%
19,CCn1cc(CCC(=O)NCc2cccc(OC)c2OC)c2ccccc21,-12%
20,COc1ccc(C(=O)NC2CC3CCCC(C2)N3Cc2ccccc2)cc1 (configuration not stated),-11%
21,O=C(NC(=S)Nc1ccc(N2CCCCC2)c(Cl)c1)c1cccs1,23% (active)
22,S=c1[nH]cnc2scc(-c3ccccc3)c12,51% (active)
23,Cc1ccc(CCNC(=O)c2cccc(NC3=NC4CS(=O)(=O)CC4S3)c2)cc1 (configuration not stated),-4%
24,CN1C(=O)c2ccc(C(=O)NCc3ccccc3)cc2C1=O,-16%
